In the supplement of paper PMC3334620:
Whole data set: some 33,000 sequences, median “E-score (-0.5 to 0.5)” near -0.015, cut for the highest 2% near 0.3. This is one part of a sample in which the highest values are shown more often than they occur.

Molecular target: T1, Abf1 (UniProt P14164)
T1 sequence: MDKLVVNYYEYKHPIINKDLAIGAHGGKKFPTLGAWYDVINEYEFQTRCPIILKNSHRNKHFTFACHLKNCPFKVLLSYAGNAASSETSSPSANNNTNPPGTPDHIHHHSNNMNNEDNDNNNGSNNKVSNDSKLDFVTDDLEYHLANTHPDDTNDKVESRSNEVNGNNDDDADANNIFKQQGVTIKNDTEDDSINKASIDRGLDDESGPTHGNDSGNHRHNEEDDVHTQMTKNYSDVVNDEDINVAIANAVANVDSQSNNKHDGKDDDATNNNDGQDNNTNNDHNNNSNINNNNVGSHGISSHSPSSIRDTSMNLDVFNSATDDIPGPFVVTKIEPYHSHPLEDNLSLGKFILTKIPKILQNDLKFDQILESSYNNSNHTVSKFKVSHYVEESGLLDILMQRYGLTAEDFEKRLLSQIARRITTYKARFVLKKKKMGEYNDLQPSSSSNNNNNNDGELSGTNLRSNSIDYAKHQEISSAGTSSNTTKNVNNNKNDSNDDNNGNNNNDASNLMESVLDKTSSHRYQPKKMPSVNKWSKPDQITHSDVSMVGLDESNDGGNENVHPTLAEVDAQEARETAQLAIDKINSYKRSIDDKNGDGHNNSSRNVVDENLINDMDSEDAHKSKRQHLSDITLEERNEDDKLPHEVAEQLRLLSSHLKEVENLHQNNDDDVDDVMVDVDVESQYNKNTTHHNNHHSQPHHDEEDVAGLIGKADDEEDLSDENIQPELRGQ
Experiment: PBM E-score (8-mer binding enrichment) (E-score (-0.5 to 0.5)); higher = stronger / more preferred TF binding
Settings: protein concentration: 200 nM; construct: GST-full length
Procedure, shortened: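 GST-tagged yeast TFs (full-length or DNA-binding domain) were made by PURExpress in vitro transcription/translation and applied at about 100-200 nM to universal all-10-mer Agilent arrays. The arrays were made double-stranded by primer extension, on fresh or once-stripped slides. Bound protein was detected with fluorescent anti-GST, and scans were normalised with masliner. Each ungapped eight-base word, pooled with its reverse complement, received an E-score (modified Wilcoxon-Mann-Whitney statistic) from the Universal PBM Analysis Suite.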

Sequence	PBM E-score
CTCACGTC	0.0288
CTATGCAC	0.178
ACTCCTAC	0.0623
ACGCCGTC	0.282
AAGAGAGT	-0.24
AAGTGAAT	0.16
CATGATGC	0.123
CACGAAGA	0.316
GTACAAAA	0.344
CAATGAGA	-0.0863
ACTCTGTG	-0.0599
ACTGGTCT	-0.176
GGGTGAGA	-0.136
GTCGTACA	0.383
AACGGCTA	0.193
TTACGTAA	0.196
CAAGTTGA	-0.187
AAAACGAG	0.0711
CCCTTTGA	-0.125
CGGTCAAC	0.0203
CAGACAAC	-0.0277
ACCCTACT	-0.231
AGCACGGC	0.0922
AAGTTGTG	-0.0478
GCGAGAAC	-0.095

Sequence	PBM E-score
TATCGCGA	0.34
ACCCGGGT	-0.155
AATACGGG	0.202
ATTTCTTG	0.167
CATTTGAG	0.0534
GAAATTCC	-0.102
ATACGCGG	-0.114
TAACGAAA	0.243
ATTCTGTA	0.14
CAAGATGC	0.148
GTATATAA	0.286
TAATATGA	0.261
ATGATAAG	0.291
ATGGGGAA	-0.104
GCGAAAGA	-0.024
GATACGAA	0.309
ACACGAAG	0.269
CTCGTATA	0.241
GCACGAAC	0.269
AAGATATG	0.283
AATCGTCT	0.269
CCACCTGA	-0.0561
GATGATTA	0.263
CCACGAAA	0.216
ATTTATCG	0.222

Sequence	PBM E-score
CGTACAGA	0.308
AACGATAG	0.265
TACGAAAA	0.297
GTGATGCA	0.185
CGATGACA	0.319
TACGAACA	0.351
AATACGGT	0.194
CCGCGACC	-0.0179
CGTGATCA	0.379
CGTACATA	0.364
GCCTAGGA	-0.178
AGCACTAG	0.0299
ACATACTA	0.109
CAGGCACC	-0.178
AACCGATT	0.0401
TCAAGAGA	0.0894
CGGCGCCC	-0.143
ATCACTTA	0.355
ACGAAAAA	0.216
ACGACTAT	0.298
GCGTCGCA	-0.0267
CCGTCGTA	0.282
TCCCACGA	0.326
AGCCGTAC	0.238
ATAAACGG	0.273

Sequence	PBM E-score
ATTGACAA	0.0759
CCACGGCG	0.142
CAATGATC	0.31
AACGATCC	-0.00029
GTCACTCA	0.238
AACGTCAT	0.217
CTTATGTC	0.00318
CGTGTGAC	0.11
ACATCTAA	-0.0374
AGCGTATG	-0.154
CACGTCAG	0.0977
ACTGTATG	-0.184
ACATTAGA	0.0369
GTTACTCA	0.0462
CGTCGTAG	0.192
GAGTGATA	0.424
CACCGTAA	0.101
ATGATTGC	0.0463
ATGGTTTC	-0.0221
ACGTGGAA	0.118
GGTCGCCA	-0.074
TTCATAAA	0.0402
GAGCTGCC	-0.0575
GTGATTTA	0.317
GTACATAA	0.324

Sequence	PBM E-score
GCGACGAA	0.313
AGTCGTCC	0.142
GCCATCAC	-0.121
AAAGTGAC	0.343
ACGTATGG	0.136
ATGTTCGC	0.00598
GCCGAAAA	0.173
CCACTACA	-0.0773
GACTTCTC	0.167
AGGCCGTG	0.092
GCCGTTTA	0.102
ATCAGGGA	-0.0561
ATCATTTA	0.305
GGATATTA	0.088
AACGGCGC	0.123
GCGTACCA	-0.0406
ACGGACGG	0.077
CGTGATGA	0.31
CGAGTGAC	0.358
TCACGACA	0.257
CCGTGACA	0.363
AATGACGC	0.106
